Results published in publication PMC7862700, “An all-to-all approach to the identification of sequence-specific readers for epigenetic DNA modifications on cytosine”.

Tests used:
Test in all cases: DAPPL (digital affinity profiling via proximity ligation, sequencing); 10 mM Tris-HCl pH 7.5, 50 mM NaCl, 1 mM DTT, 4% glycerol, room temperature, 30 min; GST-TFs on glutathione beads, 16-mer random dsDNA library, 0.1% formaldehyde crosslink after washing; high values mean tight binding
FEV = molecular target: T1, FEV (Homo sapiens, UniProt Q99581 1-238); settings: protein: recombinant; tags: N-terminal GST; dsDNA, one strand shown
T1 sequence: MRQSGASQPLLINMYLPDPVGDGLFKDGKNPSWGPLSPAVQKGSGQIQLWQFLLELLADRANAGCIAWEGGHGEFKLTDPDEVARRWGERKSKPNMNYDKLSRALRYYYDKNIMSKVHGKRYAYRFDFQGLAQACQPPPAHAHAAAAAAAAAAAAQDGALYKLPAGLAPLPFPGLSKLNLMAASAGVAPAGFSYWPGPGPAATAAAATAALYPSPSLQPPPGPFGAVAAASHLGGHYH
Procedure, shortened: (§1)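 Binding signal is each hexamer's read frequency for a factor divided by its frequency in the tag-only sample. The factors were GST-fused human transcription factors from yeast, captured on glutathione beads, DNA-barcoded and pooled with that sample. Pools were incubated with 200 nmole of a random double-stranded 16-mer DNA library in Tris/NaCl/DTT/glycerol buffer at room temperature for 30 min, then washed, crosslinked with 0.1% formaldehyde, proximity-ligated with BsaI/T4 ligase (1 h, 37 °C), PCR-amplified and sequenced on an Illumina NextSeq500.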

ETV5 = ETV5 (Homo sapiens, UniProt P41161 1-510); settings: protein: recombinant; tags: N-terminal GST; dsDNA, one strand shown
Procedure, shortened: as §1

HSF1 = HSF1 (Homo sapiens, UniProt Q00613 1-529); settings: protein: recombinant; tags: N-terminal GST; chain copies: 3; dsDNA, one strand shown
Procedure, shortened: as §1

SPIC = molecular target: T2, SPIC (Homo sapiens, UniProt Q8N5J4 1-248); settings: protein: recombinant; tags: N-terminal GST; dsDNA, one strand shown
T2 sequence: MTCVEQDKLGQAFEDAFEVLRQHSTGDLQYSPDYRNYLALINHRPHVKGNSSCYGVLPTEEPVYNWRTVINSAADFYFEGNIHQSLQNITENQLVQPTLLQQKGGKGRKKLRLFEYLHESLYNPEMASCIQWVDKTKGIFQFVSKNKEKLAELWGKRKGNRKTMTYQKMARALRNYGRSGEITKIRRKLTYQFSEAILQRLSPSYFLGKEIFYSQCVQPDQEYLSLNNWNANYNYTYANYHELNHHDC
Procedure, shortened: as §1

ELF4 = ELF4 (Homo sapiens, UniProt Q99607 1-663); settings: protein: recombinant; tags: N-terminal GST; dsDNA, one strand shown
Procedure, shortened: as §1

ELK4 = molecular target: T3, ELK4 (Homo sapiens, UniProt P28324-2 1-405); settings: protein: recombinant; tags: N-terminal GST; dsDNA, one strand shown
T3 sequence: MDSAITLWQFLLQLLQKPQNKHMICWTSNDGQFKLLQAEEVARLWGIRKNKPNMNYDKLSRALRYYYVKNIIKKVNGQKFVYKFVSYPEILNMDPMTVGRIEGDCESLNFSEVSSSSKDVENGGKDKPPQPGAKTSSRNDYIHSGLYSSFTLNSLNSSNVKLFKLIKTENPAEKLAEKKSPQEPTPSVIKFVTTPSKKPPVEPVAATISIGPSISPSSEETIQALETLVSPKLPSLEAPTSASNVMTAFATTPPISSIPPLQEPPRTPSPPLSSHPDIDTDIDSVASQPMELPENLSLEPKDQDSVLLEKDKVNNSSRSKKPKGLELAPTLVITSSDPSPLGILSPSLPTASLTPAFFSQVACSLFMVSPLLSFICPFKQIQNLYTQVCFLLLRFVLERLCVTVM
Procedure, shortened: as §1

ETV2 = molecular target: T4, ETV2 (Homo sapiens, UniProt O00321 1-342); settings: protein: recombinant; tags: N-terminal GST; dsDNA, one strand shown
T4 sequence: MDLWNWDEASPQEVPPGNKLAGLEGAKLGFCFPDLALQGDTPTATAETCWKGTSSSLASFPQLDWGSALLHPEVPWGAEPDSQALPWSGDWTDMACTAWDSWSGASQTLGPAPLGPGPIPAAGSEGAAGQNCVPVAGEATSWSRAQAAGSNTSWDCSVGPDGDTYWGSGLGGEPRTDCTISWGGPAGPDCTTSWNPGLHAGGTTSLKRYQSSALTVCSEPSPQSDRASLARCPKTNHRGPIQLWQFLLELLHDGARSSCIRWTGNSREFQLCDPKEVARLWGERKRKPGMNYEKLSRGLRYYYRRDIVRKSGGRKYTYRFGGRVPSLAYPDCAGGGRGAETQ
Procedure, shortened: as §1

ELF3 = molecular target: T5, ELF3 (Homo sapiens, UniProt P78545 1-371); settings: protein: recombinant; tags: N-terminal GST; dsDNA, one strand shown
T5 sequence: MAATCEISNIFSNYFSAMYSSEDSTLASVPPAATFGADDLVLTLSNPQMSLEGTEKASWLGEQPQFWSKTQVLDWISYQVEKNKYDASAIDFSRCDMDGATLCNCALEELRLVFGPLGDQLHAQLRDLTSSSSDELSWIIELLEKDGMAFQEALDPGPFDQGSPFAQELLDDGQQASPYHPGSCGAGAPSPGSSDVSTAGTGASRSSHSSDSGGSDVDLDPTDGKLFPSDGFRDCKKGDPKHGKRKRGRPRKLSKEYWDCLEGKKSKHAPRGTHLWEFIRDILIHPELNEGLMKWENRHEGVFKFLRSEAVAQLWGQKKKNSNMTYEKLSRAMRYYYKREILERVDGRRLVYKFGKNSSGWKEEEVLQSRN
Procedure, shortened: as §1

CRX = CRX (Homo sapiens, UniProt O43186 1-299); settings: protein: recombinant; tags: N-terminal GST; dsDNA, one strand shown
Procedure, shortened: as §1

ETV1 = ETV1 (Homo sapiens, UniProt P50549 1-477); settings: protein: recombinant; tags: N-terminal GST; dsDNA, one strand shown
Procedure, shortened: as §1

Sequence of ELF4 (Q99607 whole entry): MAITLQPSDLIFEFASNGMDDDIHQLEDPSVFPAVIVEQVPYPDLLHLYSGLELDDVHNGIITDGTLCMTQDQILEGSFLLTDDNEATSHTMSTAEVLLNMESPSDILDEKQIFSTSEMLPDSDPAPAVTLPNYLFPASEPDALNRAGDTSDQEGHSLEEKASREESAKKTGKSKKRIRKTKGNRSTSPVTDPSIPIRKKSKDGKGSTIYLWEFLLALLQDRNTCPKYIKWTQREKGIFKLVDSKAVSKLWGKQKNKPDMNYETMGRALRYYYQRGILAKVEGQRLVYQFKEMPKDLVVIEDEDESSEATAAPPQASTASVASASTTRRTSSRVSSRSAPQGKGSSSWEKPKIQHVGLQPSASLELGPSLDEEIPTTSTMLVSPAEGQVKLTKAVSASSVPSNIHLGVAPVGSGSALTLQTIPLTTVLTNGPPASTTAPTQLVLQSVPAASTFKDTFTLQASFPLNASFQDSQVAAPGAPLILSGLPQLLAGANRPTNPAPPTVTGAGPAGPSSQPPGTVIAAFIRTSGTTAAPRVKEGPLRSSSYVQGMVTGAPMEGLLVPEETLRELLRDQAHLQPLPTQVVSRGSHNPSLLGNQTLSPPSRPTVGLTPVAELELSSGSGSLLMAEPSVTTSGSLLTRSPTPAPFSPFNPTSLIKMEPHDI
Sequence of ETV5 (P41161 whole entry): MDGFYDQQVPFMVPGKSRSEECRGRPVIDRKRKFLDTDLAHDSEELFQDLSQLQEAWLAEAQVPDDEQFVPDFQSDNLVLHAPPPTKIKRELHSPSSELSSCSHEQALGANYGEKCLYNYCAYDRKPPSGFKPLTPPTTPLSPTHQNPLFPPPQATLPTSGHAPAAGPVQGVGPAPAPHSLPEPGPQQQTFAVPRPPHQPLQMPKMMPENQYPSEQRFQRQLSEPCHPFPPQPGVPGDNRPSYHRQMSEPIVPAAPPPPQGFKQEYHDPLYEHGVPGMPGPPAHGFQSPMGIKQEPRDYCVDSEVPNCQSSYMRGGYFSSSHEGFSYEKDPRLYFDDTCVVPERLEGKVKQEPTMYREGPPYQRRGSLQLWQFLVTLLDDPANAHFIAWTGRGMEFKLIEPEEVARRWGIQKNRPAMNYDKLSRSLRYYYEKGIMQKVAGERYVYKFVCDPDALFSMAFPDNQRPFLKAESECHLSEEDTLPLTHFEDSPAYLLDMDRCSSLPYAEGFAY
Sequence of CRX (O43186 whole entry): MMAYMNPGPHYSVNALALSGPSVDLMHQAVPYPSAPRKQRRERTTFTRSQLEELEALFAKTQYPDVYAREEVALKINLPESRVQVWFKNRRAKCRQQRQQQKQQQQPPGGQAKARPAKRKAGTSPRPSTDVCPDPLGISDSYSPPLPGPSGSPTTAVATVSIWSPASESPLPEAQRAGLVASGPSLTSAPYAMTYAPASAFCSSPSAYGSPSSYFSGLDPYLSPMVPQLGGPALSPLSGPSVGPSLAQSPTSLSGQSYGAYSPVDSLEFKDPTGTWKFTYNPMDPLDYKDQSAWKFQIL
Sequence of ETV1 (P50549 whole entry): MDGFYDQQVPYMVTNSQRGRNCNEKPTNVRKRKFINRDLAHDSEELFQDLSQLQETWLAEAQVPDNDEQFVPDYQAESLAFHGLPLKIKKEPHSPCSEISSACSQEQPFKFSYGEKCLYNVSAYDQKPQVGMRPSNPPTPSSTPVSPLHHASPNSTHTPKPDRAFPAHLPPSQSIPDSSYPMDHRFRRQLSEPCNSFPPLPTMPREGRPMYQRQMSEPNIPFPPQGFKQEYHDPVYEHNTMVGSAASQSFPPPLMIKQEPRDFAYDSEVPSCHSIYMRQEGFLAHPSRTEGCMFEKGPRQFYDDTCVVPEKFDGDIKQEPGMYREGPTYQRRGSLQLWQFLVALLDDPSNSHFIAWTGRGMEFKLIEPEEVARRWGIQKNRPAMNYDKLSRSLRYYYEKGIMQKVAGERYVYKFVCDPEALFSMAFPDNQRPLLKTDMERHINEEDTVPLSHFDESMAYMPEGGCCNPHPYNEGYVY
Sequence of HSF1 (Q00613 whole entry): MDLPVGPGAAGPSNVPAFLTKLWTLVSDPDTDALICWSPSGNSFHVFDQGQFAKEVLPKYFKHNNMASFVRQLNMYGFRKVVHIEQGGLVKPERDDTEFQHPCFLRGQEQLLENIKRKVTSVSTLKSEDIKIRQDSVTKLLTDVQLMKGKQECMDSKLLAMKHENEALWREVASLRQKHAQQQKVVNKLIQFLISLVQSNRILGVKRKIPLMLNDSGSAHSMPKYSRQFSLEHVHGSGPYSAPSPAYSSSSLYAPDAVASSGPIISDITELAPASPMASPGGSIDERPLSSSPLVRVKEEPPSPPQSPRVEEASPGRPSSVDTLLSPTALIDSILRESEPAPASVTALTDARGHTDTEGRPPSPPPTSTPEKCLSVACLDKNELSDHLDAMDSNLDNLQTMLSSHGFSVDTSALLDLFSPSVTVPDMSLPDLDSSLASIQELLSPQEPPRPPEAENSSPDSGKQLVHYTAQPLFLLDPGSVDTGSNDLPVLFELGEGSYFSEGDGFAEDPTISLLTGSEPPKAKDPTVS

TGGCAA
binding signal (FEV): 1.17 fold enrichment (6-mer frequency, TF over GST control) | binding signal (ETV5): 1.18 fold enrichment (6-mer frequency, TF over GST control) | binding signal (HSF1): 1.18 fold enrichment (6-mer frequency, TF over GST control) | binding signal (SPIC): 1.13 fold enrichment (6-mer frequency, TF over GST control) | binding signal (ELF4): 1.21 fold enrichment (6-mer frequency, TF over GST control) | binding signal (ELK4): 1.19 fold enrichment (6-mer frequency, TF over GST control) | binding signal (ETV2): 1.11 fold enrichment (6-mer frequency, TF over GST control) | binding signal (ELF3): 1.03 fold enrichment (6-mer frequency, TF over GST control) | binding signal (CRX): 1.07 fold enrichment (6-mer frequency, TF over GST control) | binding signal (ETV1): 1.16 fold enrichment (6-mer frequency, TF over GST control)
